Changes are numbered by the printed parent chain. Whole data set: some 24,000 sequences, median “enrichment r” near 0.99, cut for the highest 2% near 3.7. The sample holds the highest values, similar sequences and a random draw of the others, so the mix is not that of the screen.
T1: UNK ZnF1-3 (human, UniProt Q9C0B0 31-174)
T1 sequence: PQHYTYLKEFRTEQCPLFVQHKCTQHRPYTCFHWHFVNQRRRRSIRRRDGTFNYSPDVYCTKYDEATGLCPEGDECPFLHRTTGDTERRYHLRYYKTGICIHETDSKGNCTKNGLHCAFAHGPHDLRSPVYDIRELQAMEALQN

B1: 25243085_25243205_1728_CDS_ENSMUSG00000059669_ENSMUST00000075954|mouse|control|control (ssRNA)
RNA: GGGAGUUCUACAGUCCGACGAUCUCCUGAGCUCUUUUUUGAUUCGUUGUAUUUUUUUUCAAAAAGUUUCUUUUCAAGUAAGCUCACUUCUUCAUGGAGAGCAGAGGUCUUUAUUCUCAGUAAGAAGGAGAAGAUGUUUAGUAUCAACAGAGGAUUGAGCAUCA
B2: chr8:59488481:59488482:+_ENSG00000137575_ENST00000447182|hu_mus|motif|central (ssRNA)
RNA: GGGAGUUCUACAGUCCGACGAUCUCCAGCAUCGUUACCUGUCACAGGUGCUACCAUAUAGUUCACACUGGAUGGUCUUGCGGCCAACCCUUGUGCUGGUGCUCCAGAGACCAUGGGCAUGCUCUCACAUAUUUCAGCUUCAUUCAACAGAGGAUUGAGCAUCA
B3: chr11:77340908:77340909:-_ENSG00000074201_ENST00000525064|hu_hu|hu_hu_hu_mus_True|8_108 (ssRNA)
RNA: GGGAGUUCUACAGUCCGACGAUCGUUUCGGUCCCUGGACACCGCAUGUAAACUAAUGGUGGGGUAUUCCAGUGAGAAUCCUAAUCCCGAACCAUCUAACCAGGACAGGCGGCUCUCCGCGAUGUAAAGGGUACCAGUGCCGAGCAACAGAGGAUUGAGCAUCA
B4: chr3:119217614:119217615:+_ENSG00000113845_ENST00000264244|hu_hu|FALSE|FALSE (ssRNA)
RNA: GGGAGUUCUACAGUCCGACGAUCCUCUACAGAGAAAGCUCCGCGGUGCCGGUGGCGGCACCUCCAUGGCCUUCUCUCGACCUACGGACAAACUUGAGCGCUCAGGACUUCAAGUCCUCGCGGACGUGCCGCGGGAGAGCGUAACAACAGAGGAUUGAGCAUCA
B5: 60766971_60767091_3885_CDS_ENSG00000011028_ENST00000303375|human|control|control (ssRNA)
RNA: GGGAGUUCUACAGUCCGACGAUCCGUGCGCAGCCCUCGGGCAGCCUGCGUGAGGAAGGCCUGGGUGUAGGGGUCGGGCACGUAGGCCAGGCUGGCAUUGCGGCUCUCACACAGCAGGAGGGCAUCGUGCCAGCGCAGCGGCUUCAACAGAGGAUUGAGCAUCA
B6: chr22:38881817:38881818:-_ENSG00000100201_ENST00000396821|hu_hu|FALSE|FALSE (ssRNA)
RNA: GGGAGUUCUACAGUCCGACGAUCUUAUUCCAGACUGGAUCAUUUUGGUGGGCAGAAGAAACCUGGCAGUGAAUUCUAACUAAUCUGCAUGAAAAGACAAAUCACGAUGGUUGGGGGGAAAAAUUAAAAAAAAAAAAAGAAAAACAACAGAGGAUUGAGCAUCA
B7: 87419285_87419405_2552_3pUTR_ENSMUSG00000028496_ENSMUST00000078090|mouse|control|control (ssRNA)
RNA: GGGAGUUCUACAGUCCGACGAUCGAAAAUCAAGGUGGCUAUUUGGUCCCCCCAGUUGGUAACUAUGUCCUGGAACUGGGAAAACAAAGAUGGAAACCAUAGACUGCAACAAGUUAAAGGACCUGGGAAGAGUUGGUGGAAAGUCAACAGAGGAUUGAGCAUCA
B8: 193603509_193603629_2668_3pUTR_ENSMUSG00000026623_ENSMUST00000110855|mouse|control|control (ssRNA)
RNA: GGGAGUUCUACAGUCCGACGAUCUAAAUCACAUGAACAAAAGGACAAAUCUUUCAAAAGGUUUCUACGAUGAACAGAAACUUGCUUGGCUUUGCCCUCUUAGAAGACGACUGGAAGAGACUGGGAAGUGUUUUUGAGCUGCUGCAACAGAGGAUUGAGCAUCA
B9: chr17:26793470:26793471:+_ENSMUSG00000001576_ENSMUST00000167662|mus_mus|FALSE|FALSE (ssRNA)
RNA: GGGAGUUCUACAGUCCGACGAUCAUUGGAAUCAGAGGAAAAAUUACAAAUGGCAGAGAAUCCAGCUACCCAUAAGAGACUAUUUAAGAAAAACAAAACCAAAACCAAACAAAAACAAAAAACCCCAAAACUUCCUACUGCAGGCAACAGAGGAUUGAGCAUCA
B10: chr1:66459500:66459501:+_ENSMUSG00000015222_ENSMUST00000114013|mus_hu|motif|central (ssRNA)
RNA: GGGAGUUCUACAGUCCGACGAUCUAAAAAGGCAGGGGCAAAGGGCGAUGUUUCUGUAACUAUUUCAUUCUUCAUGACAUCGGAAGGAAGAGUGAAGCUUCCCCCUUGAAAGGGACUUGGCAUGGGAGAAUCAAACUGUUUCCCCAACAGAGGAUUGAGCAUCA
B11: chr12:55960871:55960872:-_ENSMUSG00000062929_ENSMUST00000078124|mus_mus|motif|central (ssRNA)
RNA: GGGAGUUCUACAGUCCGACGAUCUACUAAGCUUUAAGACUGCUAUACGAUUUUUUUUUCCCAAUUCAUUUUGGAAAAGCGGUGAAGGAACUGUGGCUGAGACAAACAUUCCUAAACAUCACAAUCAUCAUUAACCUUCGAAUGCAACAGAGGAUUGAGCAUCA
B12: 36507729_36507849_895_3pUTR_ENSMUSG00000043671_ENSMUST00000051377|mouse|control|control (ssRNA)
RNA: GGGAGUUCUACAGUCCGACGAUCGAAAGAGGCUGUAAAUUUGGUCUCAGGAAGUAGGUAAUUGCUGCAAUCUGAAUUGCAAAAAAAGGCAGAGCCCAGUUCUCCCUCAGCGGGAUGGUAAACUCGACUCUUGUGGUGUCUAUUCAACAGAGGAUUGAGCAUCA
B13: chr16:45711415:45711416:-_ENSMUSG00000022658_ENSMUST00000096057|mus_hu|FALSE|FALSE (ssRNA)
RNA: GGGAGUUCUACAGUCCGACGAUCUUAUUAGGUGCAUUCUAUAAGUUGAAGAGGAGAAUUUUUGGCAAAUAAAUAAAUAAAUAAAUAAAUAAUCAAACAGAGACUCUGGGGCCCGAGGAGCUCAGGAAAACGGAAGCGGAGUCUCAACAGAGGAUUGAGCAUCA
B14: chr12:39763582:39763583:-_ENSG00000139116_ENST00000544797|hu_hu|FALSE|FALSE (ssRNA)
RNA: GGGAGUUCUACAGUCCGACGAUCCUCUAAGAAUUGGGCAUUCACUUUAAAAUCUGGAGCAGGAAGCCCAUUUUUAAUUGCUAUGUGUUUUUUUUCUUCAAUACUCUUAAAAAGGUGUUUAACAGCUCGAGAAAUAAUACCCAGCAACAGAGGAUUGAGCAUCA
B15: chr22:38881817:38881818:-_ENSG00000100201_ENST00000396821|hu_hu|motif|central (ssRNA)
RNA: B6 RNA with U76G, A77G, U80G, A81G

target: T1, UNK ZnF1-3; assay: nsRBNS (natural sequence RNA bind-n-seq); RBNS binding buffer (assumed for nsRBNS): 25 mM Tris pH 7.5, 150 mM KCl, 3 mM MgCl2, 0.01% Triton X-100, 500 ug/ml BSA, 20 U/ml SUPERase-In, 4 C; UNK is unkempt and MSI1 is Musashi-1; names of the RNAs are library labels; protein concentration not given here; high values mean tight binding

| Binder | binding signal [enrichment R] |
| --- | --- |
| B1 | 0.743 |
| B2 | 0.558 |
| B3 | 1.38 |
| B4 | 0.297 |
| B5 | 0.311 |
| B6 | 11.1 |
| B7 | 1.56 |
| B8 | 1.27 |
| B9 | 3.74 |
| B10 | 0.819 |
| B11 | 0.982 |
| B12 | 0.793 |
| B13 | 13.2 |
| B14 | 2.47 |
| B15 | 13.5 |

Reference: publication PMC12136788
